In PubChem BioAssay one finds composite z-score and z-score data, which are given here for 21 molecules.

SMILES strings stand for the structures. The source made the active and inactive calls. Unless noted, the rule behind the calls is not given here.

Test [1] concerns XIP peptide (Xip251-270) binding. Description: XIP fragment 251-270 binding compounds – biochemical, small-molecule microarray, fluorescence 635/667 nm, 0.1 µg/mL protein, primary screen (AID 1182). The settings on record: fluorescent protein binding, 635 nm, higher = more signal, called active from +8 up or from −8 down.
Test [2] relates to XIP peptide (Xip251-270). Description: compounds binding XIP fragment 251-270 – biochemical, small-molecule microarray, fluorescence 635/667 nm, 0.5 µg/mL protein, primary screen (AID 1183). As to conditions: fluorescence 635 nm, higher = more signal.
Test [3] can be described thus: blood-stage malaria parasite viability loss – strain 3D7, DAPI fluorescence, 100 nL, primary screen (AID 1184).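 Note: parasites grown inside human red blood cells in medium with human serum.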 The settings on record: P. falciparum 3D7 growth, 3 d, higher = more signal.
Test [4] addresses Homeobox protein Hox-A13 (Mus musculus) (UniProt Q62424). Description: disruptors of Hoxa13 oligonucleotide interaction – biochemical, fluorescence polarization, labeled oligonucleotide, primary screen (AID 1185). As to conditions: Hoxa13:DNA binding, 15 min, higher = more signal, called active from +8 up or from −8 down.
A short description of test [5]: blockers of DNA damage checkpoint Chk1 activation – imaging, HeLa, hydroxyurea, phospho-Chk1 antibody, percent positive cells, primary screen (AID 1186). The settings on record: hydroxyurea-induced phospho-Chk1 immunofluorescence imaging, higher = more signal.
Test [6] can be described thus: blockers of DNA damage checkpoint Chk1 activation – imaging, HeLa, hydroxyurea, phospho-Chk1 nuclear intensity, primary screen (AID 1187). As to conditions: hydroxyurea-induced phospho-Chk1 immunofluorescence imaging, higher = more signal.

Homeobox protein Hox-A13 (Mus musculus), sequence (Q62424 whole entry, looked up): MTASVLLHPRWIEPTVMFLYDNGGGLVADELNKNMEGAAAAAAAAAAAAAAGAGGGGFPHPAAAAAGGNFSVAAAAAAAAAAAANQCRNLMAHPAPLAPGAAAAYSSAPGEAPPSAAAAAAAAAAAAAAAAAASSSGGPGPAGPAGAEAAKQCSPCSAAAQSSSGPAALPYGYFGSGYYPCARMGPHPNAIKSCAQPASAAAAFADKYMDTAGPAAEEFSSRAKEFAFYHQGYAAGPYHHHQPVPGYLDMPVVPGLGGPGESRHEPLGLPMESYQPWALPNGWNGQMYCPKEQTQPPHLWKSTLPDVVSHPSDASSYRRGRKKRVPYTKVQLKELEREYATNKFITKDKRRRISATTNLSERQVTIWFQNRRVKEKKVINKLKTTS

In the case of `CC(CO)N1C(=O)[C@@H]2[C@H]3C(=O)OCC=C[C@H]3OC23C=CCN(c2ccc(Cl)cc2)C(=O)[C@@H]13` (stereo partly specified), the composite z-score in test [1] was -0.4 (inactive); in test [2] it was -0.862. Besides, the z-score in test [3] was 0.599; in test [4], -3 (inactive); in test [5], -0.985 (inactive); in test [6], -0.995 (inactive).
For the molecule `C=C(COC)C(=O)CC[C@H](OC(=O)c1cccnc1)c1ccc(CO)o1`, the composite z-score in test [1] was 0.0246 (inactive); in test [2], 0.193. Further, the z-score was 0.535 in test [3], -4.81 (inactive) in test [4], 0.169 (inactive) in test [5] and -0.143 (inactive) in test [6].
Turning to `COCCOC(=O)N1C(=O)[C@@]2(c3cc(C#Cc4ccc(OC)cc4)ccc31)[C@H](C(=O)NC[C@H](O)c1ccccc1)[C@H]1C(=O)O[C@H](c3ccccc3)[C@H](c3ccccc3)N1[C@@H]2c1ccc(OCCO)cc1`, the composite z-score was 0.271 (inactive) in test [1] and 0.591 in test [2]. For the same molecule, the z-score is -2.17 in test [3], 1.56 (inactive) in test [4], 0.0092 (inactive) in test [5] and 0.117 (inactive) in test [6].
With `NC(=O)[C@@H]1[C@H]2C(=O)O[C@H](c3ccccc3)[C@H](c3ccccc3)N2[C@H](c2ccc(OCCO)cc2)[C@@]12C(=O)Nc1ccc(C#CCCO)cc12`, the values for the composite z-score in test [1] and in test [2] were 0.198 (inactive) and 0.808, respectively. Further, the z-score is 0.195 in test [3], -4.88 (inactive) in test [4], -0.504 (inactive) in test [5] and -0.804 (inactive) in test [6].
In the case of `COc1cc2c(cc1O)C(c1ccc(CN3CCCC3)cc1)N(C)CC2` (stereo unspecified), the composite z-score is -0.389 (inactive) in test [1] and -0.819 in test [2]. For the same molecule, the z-score in test [3] is -1.58; in test [4], -2.85 (inactive); in test [5], 0.227 (inactive); in test [6], 0.129 (inactive).
On to `CCCCC(=O)N(CCN1CCOCC1)[C@@H]1CC(C(=O)NCCO)=C[C@H](Oc2c(I)cc(CO)cc2OC)[C@H]1O`, for which the results for the composite z-score in test [1] and in test [2] were 0.763 (inactive) and 0.918, respectively. Moreover, the z-score in test [3] was -0.0342; in test [4], -4.26 (inactive); in test [5], -0.686 (inactive); in test [6] it was -0.31 (inactive).
As to `CCOC(=O)C1=C[C@@H](C(C)(C)C)N(S(=O)(=O)c2ccc(C)cc2)[C@H]1c1ccc(C)cc1`, the composite z-score in test [1] is 0.177 (inactive); in test [2], 0.325. The z-score is -2.07 in test [3], -0.0064 (inactive) in test [4], 0.0978 (inactive) in test [5] and -0.184 (inactive) in test [6].
On to `CCCCC(=C=CC[C@H](O)c1ccc(OCCO)cc1)C[C@H](O)c1cc(Cl)cc(Cl)c1O`, for which the figures for the composite z-score in test [1] and in test [2] were -0.0399 (inactive) and 0.416, respectively. The z-score was -1.51 in test [3], -2.25 (inactive) in test [4], -0.0695 (inactive) in test [5] and -0.301 (inactive) in test [6].
Turning to `COC(=O)[C@@]1(Cc2ccccc2)[C@H]2c3cc(C(=O)N(C)C)n(CCn4cc([N+](=O)[O-])nc4C)c3C[C@H]2CN1C(=O)c1ccccc1`, the composite z-score in test [1] was 0.731 (inactive); in test [2] it was 0.83. Also, the z-score in test [3] is 0.391; in test [4], -1.73 (inactive); in test [5], -0.3 (inactive); in test [6] it was -0.424 (inactive).
Consider `CC(C)CNC(=O)[C@@]1(c2ccc([N+](=O)[O-])cc2)CC(=O)N(C2CCCCC2)[C@@H]1c1ccc(CO)cc1`, for which the composite z-score was 0.32 (inactive) in test [1] and 0.104 in test [2]. Also, the z-score was -0.672 in test [3], -2.24 (inactive) in test [4], 0.0803 (inactive) in test [5] and 0.515 (inactive) in test [6].
Consider `[N-]=[N+]=NCc1ccccc1C[C@@]1(C(=O)N2CCCCC2)N=C(c2ccc(OCCCO)cc2)O[C@@H]1c1ccccc1CN=[N+]=[N-]`, for which the composite z-score is 0.0378 (inactive) in test [1] and -0.0651 in test [2]. The z-score in test [3] was -2.55; in test [4] it was 0.301 (inactive); in test [5] it was -0.382 (inactive); in test [6] it was -0.903 (inactive).
`O=C1O[C@H](c2ccccc2)[C@H](c2ccccc2)N2[C@H]1[C@@H](C(=O)Nc1nc3ccccc3s1)[C@]1(C(=O)Nc3ccc(C#CC4=CCCCC4)cc31)[C@H]2c1ccc(O)cc1`: the results for the composite z-score in test [1] and in test [2] were 0.847 (inactive) and 0.541, respectively. The z-score in test [3] was -0.987; in test [4], 3.34 (inactive); in test [5] it was -0.433 (inactive); in test [6], -0.749 (inactive).
For the molecule `CC(C)CNC(=O)[C@@H]1c2ccccc2C(=O)N(C2CCCCC2)[C@H]1c1ccc(CO)cc1`, the values for the composite z-score in test [1] and in test [2] were 0.737 (inactive) and 0.652, respectively. In addition, the z-score in test [3] is -0.68; in test [4] it was -2.05 (inactive); in test [5] it was -0.411 (inactive); in test [6], -0.339 (inactive).
For `CO[C@H]1O[C@H](CO)[C@@H](OC(=O)Nc2cccc(F)c2)[C@H](OC(=O)Nc2ccccc2-c2ccccc2)[C@H]1OC(=O)Nc1ccccc1-c1ccccc1`, the composite z-score in test [1] is 0.184 (inactive); in test [2] it was 0.857. Also, the z-score in test [3] was -1.7; in test [4], -4.36 (inactive); in test [5], -0.788 (inactive); in test [6], -1.36 (inactive).
As to `O=C1O[C@H](c2ccccc2)[C@H](c2ccccc2)N2[C@H]1[C@@H](C(=O)O)[C@]1(C(=O)Nc3ccc(C#CC4(O)CCCCCC4)cc31)[C@H]2c1ccc(O)cc1`, the composite z-score is -0.203 (inactive) in test [1] and 0.194 in test [2]. Moreover, the z-score in test [3] was 0.361; in test [4], -6.61 (inactive); in test [5], -0.308 (inactive); in test [6], -0.307 (inactive).
Consider `CCCCCN1CC=CC23O[C@@H]4C=CCOC(=O)[C@@H]4[C@H]2C(=O)N(CCO)[C@@H]3C1=O` (stereo partly specified), for which the composite z-score in test [1] was 0.647 (inactive); in test [2], -0.311. Moreover, the z-score is 1.34 in test [3], -3.88 (inactive) in test [4], -0.542 (inactive) in test [5] and -0.562 (inactive) in test [6].
Turning to `C=CCC(OC(C)=O)[C@@H]1[C@@H](N(Cc2cccc3ccccc23)C(=O)c2cccc3ccccc23)c2cc(OCCCO)ccc2N1C(=O)c1ccc2ccccc2c1` (stereo partly specified), the composite z-score in test [1] is 0.25 (inactive); in test [2], 0.012. Further, the z-score in test [3] was -2.41; in test [4], -1.18 (inactive); in test [5] it was -0.534 (inactive); in test [6], -0.158 (inactive).
In the case of `CCCNC(=O)[C@@]1(Sc2ccc(C)cc2)CC(=O)N(C2CCCCC2)[C@@H]1c1ccc(CO)cc1I`, the composite z-score is 0.398 (inactive) in test [1] and 0.372 in test [2]. In addition, the z-score is -0.688 in test [3], -4.72 (inactive) in test [4], 0.493 (inactive) in test [5] and 0.252 (inactive) in test [6].
For `COc1cc(CO)cc(I)c1O[C@H]1C=C(C(=O)NCCO)C[C@@H](NCC2CCCCC2)[C@@H]1O`, the composite z-score in test [1] is 0.0593 (inactive); in test [2], 0.465. In addition, the z-score in test [3] is -0.68; in test [4], -3.57 (inactive); in test [5], -1.23 (inactive); in test [6], -0.873 (inactive).
With `C=C(COC)/C(=C/C[C@H](OC(C)=O)c1cccc(OCCO)c1)c1cnc2ccccc2c1`, the composite z-score is 1.46 (inactive) in test [1] and 0.75 in test [2]. For the same molecule, the z-score in test [3] was -2.62; in test [4] it was -5.87 (inactive); in test [5] it was -0.104 (inactive); in test [6], 0.276 (inactive).
For the molecule `C=C(/C(=C/C[C@H](OC(=O)c1ccncc1)c1ccccc1OCCO)c1cnc2ccccc2c1)C(C)C`, the composite z-score in test [1] was -0.0266 (inactive); in test [2] it was 0.615. In addition, the z-score in test [3] is -2.96; in test [4], -4.2 (inactive); in test [5] it was 0.39 (inactive); in test [6] it was 0.0188 (inactive).
